Source: PubChem BioAssay (EPA / NIEHS)
Results filed as inconclusive are left out. Active and inactive are the calls of the source. The calls were made as follows, unless noted: active = hit-call score of the fitted dose curve at least 0.9, where 1 is the maximum; inconclusive = response in the unintended direction; inactive = score below 0.9.

Assays:
[1] = biological target: human Peroxisome Proliferator-activated Receptor alpha (PPARa), PPARA (gene 5465) (UniProt Q07869); test: ATG_PPARa_TRANS: Attagene TRANS-FACTORIAL HepG2 Assay for human Peroxisome Proliferator-activated Receptor alpha (PPARa) (AID 2283001);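 as to AC50: potency for gain of reporter signal over DMSO so agonist or activator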
Sequence of human Peroxisome Proliferator-activated Receptor alpha (PPARa), PPARA (gene 5465) (Q07869 whole entry, looked up, the tested form may be a part): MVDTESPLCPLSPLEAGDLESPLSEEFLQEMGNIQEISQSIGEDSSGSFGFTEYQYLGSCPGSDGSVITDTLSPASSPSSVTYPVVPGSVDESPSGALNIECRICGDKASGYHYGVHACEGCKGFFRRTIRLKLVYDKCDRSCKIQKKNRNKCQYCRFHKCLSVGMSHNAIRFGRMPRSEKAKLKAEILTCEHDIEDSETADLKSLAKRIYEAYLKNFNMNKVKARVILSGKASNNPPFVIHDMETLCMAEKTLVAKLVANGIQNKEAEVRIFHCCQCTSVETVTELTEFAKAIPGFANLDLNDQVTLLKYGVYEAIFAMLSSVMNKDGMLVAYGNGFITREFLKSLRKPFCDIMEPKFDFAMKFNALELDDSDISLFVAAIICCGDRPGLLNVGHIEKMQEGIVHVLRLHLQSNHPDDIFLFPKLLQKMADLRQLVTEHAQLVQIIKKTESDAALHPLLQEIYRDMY
Procedure, shortened: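 HepG2 cells transiently transfected with multiplexed GAL4-UAS reporter units and chimeric NR-Gal4 constructs were dosed for 24 h. Reporter mRNA was measured by RT-PCR with fluorescent labelling and capillary electrophoresis; gain of signal fitted against DMSO.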

[2] = biological target: human Peroxisome Proliferator-activated Receptor delta (PPARd), PPARD (gene 5467) (UniProt Q03181); test: ATG_PPARd_TRANS: Attagene TRANS-FACTORIAL HepG2 Assay for human Peroxisome Proliferator-activated Receptor delta (PPARd) (AID 2283002)
Sequence of human Peroxisome Proliferator-activated Receptor delta (PPARd), PPARD (gene 5467) (Q03181 whole entry, looked up, the tested form may be a part): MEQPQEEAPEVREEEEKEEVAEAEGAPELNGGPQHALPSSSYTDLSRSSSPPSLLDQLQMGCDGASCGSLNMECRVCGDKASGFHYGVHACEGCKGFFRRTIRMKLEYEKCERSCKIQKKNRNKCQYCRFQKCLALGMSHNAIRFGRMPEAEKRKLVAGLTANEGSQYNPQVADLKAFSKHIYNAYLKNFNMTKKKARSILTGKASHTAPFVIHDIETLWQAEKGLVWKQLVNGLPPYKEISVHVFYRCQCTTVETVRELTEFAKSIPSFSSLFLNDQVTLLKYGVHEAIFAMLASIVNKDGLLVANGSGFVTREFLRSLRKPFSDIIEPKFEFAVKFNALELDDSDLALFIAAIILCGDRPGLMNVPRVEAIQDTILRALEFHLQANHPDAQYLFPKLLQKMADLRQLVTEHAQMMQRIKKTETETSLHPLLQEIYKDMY
Procedure, shortened: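 Measured quantity: GAL4-UAS reporter transcript induction in HepG2 after 24 h chemical dosing, with NR-Gal4 chimeras supplied by transient transfection. Detection by RT-PCR and capillary electrophoresis; upward fit against DMSO.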

[3] = biological target: Peroxisome proliferator-activated receptor gamma (Homo sapiens) (UniProt P37231); test: ATG_PPARg_TRANS: Attagene TRANS-FACTORIAL HepG2 Assay for human Peroxisome Proliferator-activated Receptor-gamma (PPARg) (AID 2283007)
Sequence of Peroxisome proliferator-activated receptor gamma (Homo sapiens) (P37231 whole entry, looked up): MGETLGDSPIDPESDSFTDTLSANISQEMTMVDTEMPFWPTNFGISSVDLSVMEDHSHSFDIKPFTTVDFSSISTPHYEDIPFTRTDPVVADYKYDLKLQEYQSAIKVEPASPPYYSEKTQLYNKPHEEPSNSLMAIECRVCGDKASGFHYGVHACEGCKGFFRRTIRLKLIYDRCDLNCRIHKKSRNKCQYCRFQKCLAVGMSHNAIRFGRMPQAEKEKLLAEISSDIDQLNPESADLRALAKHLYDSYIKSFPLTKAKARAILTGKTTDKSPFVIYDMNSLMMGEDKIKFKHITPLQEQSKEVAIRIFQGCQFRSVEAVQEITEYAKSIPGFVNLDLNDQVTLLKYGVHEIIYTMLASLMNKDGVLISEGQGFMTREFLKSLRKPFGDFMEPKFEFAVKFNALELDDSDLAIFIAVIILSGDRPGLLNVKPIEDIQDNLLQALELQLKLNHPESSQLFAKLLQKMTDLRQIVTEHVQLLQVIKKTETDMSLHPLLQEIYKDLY
Procedure, shortened: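 Human hepatoma HepG2, transient MRTU transfection, 24 h treatment. mRNA reporter signal by RT-PCR plus capillary electrophoresis, fluorescence detection; fitted for increase over DMSO negative control.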

[4] = biological target: Nuclear receptor subfamily 1 group I member 2 (Homo sapiens) (UniProt O75469); test: ATG_PXR_TRANS: Attagene TRANS-FACTORIAL HepG2 Assay for human Pregnane X Receptor (PXR) (AID 2283008)
Sequence of Nuclear receptor subfamily 1 group I member 2 (Homo sapiens) (O75469 whole entry, looked up, the tested form may be a part): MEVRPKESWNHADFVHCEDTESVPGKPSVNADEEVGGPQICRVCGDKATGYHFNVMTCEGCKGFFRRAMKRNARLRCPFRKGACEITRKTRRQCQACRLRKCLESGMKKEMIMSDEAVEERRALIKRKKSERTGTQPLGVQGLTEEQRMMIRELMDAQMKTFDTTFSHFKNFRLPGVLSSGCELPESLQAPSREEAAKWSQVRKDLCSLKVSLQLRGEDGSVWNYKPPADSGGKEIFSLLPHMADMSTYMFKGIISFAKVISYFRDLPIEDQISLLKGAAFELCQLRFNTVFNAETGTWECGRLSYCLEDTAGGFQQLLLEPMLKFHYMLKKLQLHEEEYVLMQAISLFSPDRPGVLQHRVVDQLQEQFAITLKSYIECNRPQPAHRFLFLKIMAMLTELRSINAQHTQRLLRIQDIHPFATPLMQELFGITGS
Procedure, shortened: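 Read-out is fluorescence of labelled reporter cDNA fragments separated by capillary electrophoresis after RT-PCR and HpaI digestion. Source: HepG2 cells carrying PXR-GAL4/UAS reporter constructs, treated 24 h; activity fitted upward relative to DMSO.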

[5] = biological target: human RAR-related Orphan Receptor gamma (RORg), RORC (gene 6097) (UniProt P51449); test: ATG_RORg_TRANS: Attagene TRANS-FACTORIAL HepG2 Assay for human RAR-related Orphan Receptor gamma (RORg) (AID 2283011);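 as to AC50: potency for induction of reporter transcripts above DMSO so activators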
Sequence of human RAR-related Orphan Receptor gamma (RORg), RORC (gene 6097) (P51449 whole entry, looked up, the tested form may be a part): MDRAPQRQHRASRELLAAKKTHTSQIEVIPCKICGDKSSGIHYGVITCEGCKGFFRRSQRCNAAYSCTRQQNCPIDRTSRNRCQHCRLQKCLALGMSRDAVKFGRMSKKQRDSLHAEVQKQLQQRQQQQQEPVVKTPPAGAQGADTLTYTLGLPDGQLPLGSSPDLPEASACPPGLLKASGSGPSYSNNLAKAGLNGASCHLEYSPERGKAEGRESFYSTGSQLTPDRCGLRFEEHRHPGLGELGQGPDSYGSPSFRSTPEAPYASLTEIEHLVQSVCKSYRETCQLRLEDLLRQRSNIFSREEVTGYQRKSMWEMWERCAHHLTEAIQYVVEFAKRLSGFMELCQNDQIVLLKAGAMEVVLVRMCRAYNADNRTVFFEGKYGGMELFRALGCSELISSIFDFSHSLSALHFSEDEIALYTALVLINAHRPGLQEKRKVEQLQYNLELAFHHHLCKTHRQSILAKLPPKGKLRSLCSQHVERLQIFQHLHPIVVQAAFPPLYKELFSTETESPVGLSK
Procedure, shortened: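 Readout: reporter transcript induction (RT-PCR, fluorescent primer extension, capillary electrophoresis) after 24 h compound exposure of transiently transfected HepG2 cells carrying a RORg-Gal4 chimera and GAL4-UAS reporters; DMSO served as baseline, with increasing signal fitted.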

[6] = read-out: Intercellular Adhesion Molecule 1 (ICAM1), ICAM1 (gene 3383); test: BSK_3C_ICAM1: BioMAP Diversity Plus: 3C Assay for Intercellular Adhesion Molecule 1 (ICAM1) Biomarker Activity (AID 2283003; active = hit-call score of the fitted dose curve at least 0.9, where 1 is the maximum; inactive = score below 0.9); conditions: primary human endothelial cells (HUVEC); actives raise or lower the signal
Procedure, shortened: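 Primary human umbilical vein endothelial cells in the BioMAP 3C system were exposed to chemicals for 24 h, then ICAM-1 was quantified by ELISA. Activity was fitted bidirectionally against the DMSO negative control baseline.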

[7] = BSK_3C_Proliferation: Cell Proliferation Assessment in the BioMAP Diversity Plus: 3C Assay (AID 2283006; active = hit-call score of the fitted dose curve at least 0.9, where 1 is the maximum; inactive = score below 0.9;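 as to AC50: potency may reflect either rise or fall in cell number versus DMSO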); conditions: primary human endothelial cells (HUVEC)
Procedure, shortened: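 Human umbilical vein endothelial cells were grown sub-confluent and exposed to chemical for 48 h, then fixed with 10% TCA and stained with 0.1% sulforhodamine B; absorbance at 560 nm gave relative cell number, fitted bidirectionally against DMSO baseline.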

[8] = biological target: human RAR-related Orphan Receptor beta (RORb), RORB (gene 6096) (UniProt Q92753); test: ATG_RORb_TRANS: Attagene TRANS-FACTORIAL HepG2 Assay for human RAR-related Orphan Receptor beta (RORb) (AID 2283010)
Sequence of human RAR-related Orphan Receptor beta (RORb), RORB (gene 6096) (Q92753 whole entry, looked up, the tested form may be a part): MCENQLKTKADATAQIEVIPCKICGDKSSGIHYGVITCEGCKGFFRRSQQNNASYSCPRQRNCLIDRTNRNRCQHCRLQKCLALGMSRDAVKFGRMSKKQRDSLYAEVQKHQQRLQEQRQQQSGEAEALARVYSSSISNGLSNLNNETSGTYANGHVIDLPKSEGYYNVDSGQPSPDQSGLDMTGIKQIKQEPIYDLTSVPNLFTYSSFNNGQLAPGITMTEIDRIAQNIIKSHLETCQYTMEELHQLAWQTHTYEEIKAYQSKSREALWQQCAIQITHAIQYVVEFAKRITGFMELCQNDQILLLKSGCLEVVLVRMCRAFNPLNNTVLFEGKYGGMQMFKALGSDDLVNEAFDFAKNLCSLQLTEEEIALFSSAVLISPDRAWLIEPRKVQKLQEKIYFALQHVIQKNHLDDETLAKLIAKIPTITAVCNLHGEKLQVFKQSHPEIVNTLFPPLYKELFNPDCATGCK
Procedure, shortened: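 HepG2 cells were transiently transfected with multiplexed GAL4-UAS reporter units expressing chimeric nuclear receptor–GAL4 proteins, then dosed for 24 h. Reporter mRNA was quantified by RT-PCR with fluorescent labelling and capillary electrophoresis; gain of signal was fitted relative to DMSO.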

[9] = biological target: human Retinoid X Receptor beta (RXRb), RXRB (gene 6257) (UniProt P28702); test: ATG_RXRb_TRANS: Attagene TRANS-FACTORIAL HepG2 Assay for human Retinoid X Receptor beta (RXRb) (AID 2283013)
Sequence of human Retinoid X Receptor beta (RXRb), RXRB (gene 6257) (P28702 whole entry, looked up, the tested form may be a part): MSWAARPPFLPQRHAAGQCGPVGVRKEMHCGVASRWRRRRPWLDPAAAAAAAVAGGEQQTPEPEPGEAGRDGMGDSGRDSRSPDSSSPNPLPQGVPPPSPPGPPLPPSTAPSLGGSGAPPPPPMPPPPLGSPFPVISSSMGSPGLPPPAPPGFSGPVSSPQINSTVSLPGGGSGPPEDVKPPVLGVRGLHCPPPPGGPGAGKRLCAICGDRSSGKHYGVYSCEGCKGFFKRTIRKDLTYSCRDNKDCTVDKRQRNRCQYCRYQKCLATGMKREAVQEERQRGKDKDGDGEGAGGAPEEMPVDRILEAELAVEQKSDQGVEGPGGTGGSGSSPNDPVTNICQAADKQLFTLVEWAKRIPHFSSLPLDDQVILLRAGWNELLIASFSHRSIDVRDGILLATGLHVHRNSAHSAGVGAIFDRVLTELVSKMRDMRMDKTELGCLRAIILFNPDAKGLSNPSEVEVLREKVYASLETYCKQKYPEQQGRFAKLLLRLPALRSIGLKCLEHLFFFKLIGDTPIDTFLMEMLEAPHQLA
Procedure, shortened: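 HepG2 cells transiently transfected with multiplexed reporter units driven by GAL4-UAS and exogenous chimeric NR-Gal4 proteins; treated 24 h. Reporter mRNA measured by RT-PCR, 6-FAM labelling and capillary electrophoresis; gain-of-signal fitted versus DMSO baseline.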

[10] = read-out: E-selectin (Homo sapiens) (UniProt P16581); test: BSK_3C_Eselectin: BioMAP Diversity Plus: 3C Assay for Eselectin Biomarker Activity (AID 2283015; active = hit-call score of the fitted dose curve at least 0.9, where 1 is the maximum; inactive = score below 0.9); conditions: primary human endothelial cells (HUVEC); actives raise or lower the signal
Procedure, shortened: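 Primary human umbilical vein endothelial cells (3C system) were dosed with chemical and cell-surface E-selectin measured by ELISA 24 h later. Bidirectional curve fitting used DMSO as negative control and baseline.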

[11] = read-out: Interleukin-1 alpha (IL1a), IL1A (gene 3552); test: BSK_BE3C_IL1a: BioMAP Diversity Plus: BE3C Assay for Interleukin-1 alpha (IL1a) Biomarker Activity (AID 2283016; active = hit-call score of the fitted dose curve at least 0.9, where 1 is the maximum; inactive = score below 0.9); conditions: primary human bronchial epithelial cells; actives raise or lower the signal
Procedure, shortened: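 Human primary bronchial epithelial cells (BE3C system) were dosed with compound and IL-1a measured by ELISA 24 h later. Activity was fitted bidirectionally against DMSO baseline; cytotoxicity was tracked in parallel cultures by SRB total-protein staining.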

[12] = read-out: Monocyte Chemoattractant Protein-1 (MCP1), CCL2 (gene 6347); test: BSK_3C_MCP1: BioMAP Diversity Plus: 3C Assay for Monocyte Chemoattractant Protein-1 (MCP1) Biomarker Activity (AID 2283017; active = hit-call score of the fitted dose curve at least 0.9, where 1 is the maximum; inactive = score below 0.9); conditions: primary human endothelial cells (HUVEC); actives raise or lower the signal
Procedure, shortened: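 Primary human umbilical vein endothelial cells (3C system) were exposed to test chemical for 24 h, after which MCP-1 was quantified by ELISA. Activity was fitted bidirectionally against DMSO as negative control and baseline.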

[13] = read-out: Monocyte Chemoattractant Protein-1 (MCP1), CCL2 (gene 6347); test: BSK_4H_MCP1: BioMAP Diversity Plus: 4H Assay for Monocyte Chemoattractant Protein-1 (MCP1) Biomarker Activity (AID 2283018; active = hit-call score of the fitted dose curve at least 0.9, where 1 is the maximum; inactive = score below 0.9); conditions: primary human endothelial cells (HUVEC); actives raise or lower the signal
Procedure, shortened: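 Human umbilical vein endothelial cells (4H system) dosed with chemical; MCP-1 measured by ELISA 24 h after dosing. Bidirectional curve fitting against DMSO negative control as baseline; parallel SRB total-protein staining tracks overt cytotoxicity.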

[14] = read-out: Human Leukocyte Antigen - DR isotype (HLADR), HLA-DRA (gene 3122); test: BSK_3C_HLADR: BioMAP Diversity Plus: 3C Assay for Human Leukocyte Antigen - DR isotype (HLADR) Biomarker Activity (AID 2283019; active = hit-call score of the fitted dose curve at least 0.9, where 1 is the maximum; inactive = score below 0.9); conditions: primary human endothelial cells (HUVEC); actives raise or lower the signal
Procedure, shortened: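 Primary human umbilical vein endothelial cells (3C system) were dosed with compound and cell-surface HLA-DR was quantified by ELISA at 24 h. Activity was fitted bidirectionally against DMSO as negative control and baseline.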

[15] = read-out: Interleukin-8 (IL8), CXCL8 (gene 3576); test: BSK_3C_IL8: BioMAP Diversity Plus: 3C Assay for Interleukin-8 (IL8) Biomarker Activity (AID 2283020; active = hit-call score of the fitted dose curve at least 0.9, where 1 is the maximum; inactive = score below 0.9); conditions: primary human endothelial cells (HUVEC); actives raise or lower the signal
Procedure, shortened: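 Primary human umbilical vein endothelial cells (3C system) were exposed to test chemical for 24 h, then IL-8 was quantified by ELISA. Responses were fitted bidirectionally against DMSO vehicle as baseline.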

[16] = biological target: human Thyroid Receptor alpha (THRa1), THRA (gene 7067) (UniProt P10827); test: ATG_THRa1_TRANS: Attagene TRANS-FACTORIAL HepG2 Assay for human Thyroid Receptor alpha (THRa1) (AID 2283014)
Sequence of human Thyroid Receptor alpha (THRa1), THRA (gene 7067) (P10827 whole entry, looked up, the tested form may be a part): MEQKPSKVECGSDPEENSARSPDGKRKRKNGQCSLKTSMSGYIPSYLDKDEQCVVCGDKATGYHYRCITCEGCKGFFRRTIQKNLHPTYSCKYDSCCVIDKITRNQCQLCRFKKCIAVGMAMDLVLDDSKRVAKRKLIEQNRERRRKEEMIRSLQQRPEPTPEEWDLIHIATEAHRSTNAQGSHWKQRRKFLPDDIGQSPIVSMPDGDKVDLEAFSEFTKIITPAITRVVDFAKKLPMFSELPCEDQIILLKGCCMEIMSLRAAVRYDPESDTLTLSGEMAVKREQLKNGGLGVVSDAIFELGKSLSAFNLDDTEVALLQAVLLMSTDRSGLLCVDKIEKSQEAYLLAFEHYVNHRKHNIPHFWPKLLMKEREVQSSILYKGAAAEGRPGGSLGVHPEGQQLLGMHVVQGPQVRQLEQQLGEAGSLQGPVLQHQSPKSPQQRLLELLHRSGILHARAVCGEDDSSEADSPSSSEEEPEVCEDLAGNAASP
Procedure, shortened: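 HepG2 cells transiently transfected with multiplexed GAL4-UAS reporter units for exogenous chimeric THRa1-Gal4; reporter mRNA measured 24 h after dosing by RT-PCR, 6-FAM labelling, HpaI digestion and capillary electrophoresis. Gain-of-signal fitted versus DMSO baseline.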

[17] = biological target: Retinoic acid receptor RXR-alpha (Homo sapiens) (UniProt P19793); test: ATG_RXRa_TRANS: Attagene TRANS-FACTORIAL HepG2 Assay for human Retinoid X Receptor alpha (RXRa) (AID 2283012)
Sequence of Retinoic acid receptor RXR-alpha (Homo sapiens) (P19793 whole entry, looked up, the tested form may be a part): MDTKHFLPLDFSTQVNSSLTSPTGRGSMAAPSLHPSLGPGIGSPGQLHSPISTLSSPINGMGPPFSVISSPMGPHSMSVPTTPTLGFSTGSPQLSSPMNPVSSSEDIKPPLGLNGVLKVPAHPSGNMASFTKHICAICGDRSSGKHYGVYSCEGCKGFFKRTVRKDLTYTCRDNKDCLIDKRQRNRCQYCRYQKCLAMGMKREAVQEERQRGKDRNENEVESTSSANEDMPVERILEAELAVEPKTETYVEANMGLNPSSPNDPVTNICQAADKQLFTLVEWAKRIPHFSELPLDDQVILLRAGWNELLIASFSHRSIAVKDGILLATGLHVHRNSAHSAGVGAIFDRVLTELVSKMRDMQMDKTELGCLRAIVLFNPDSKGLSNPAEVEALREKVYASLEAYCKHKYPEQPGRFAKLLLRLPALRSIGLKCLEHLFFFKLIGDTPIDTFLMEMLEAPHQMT
Procedure, shortened: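 HepG2 cells transiently transfected with multiplexed GAL4-UAS reporter units and chimeric NR-GAL4 fusions, dosed 24 h. Reporter mRNA measured by RT-PCR, FAM labelling, HpaI digestion and capillary electrophoresis; gain-of-signal fitted relative to DMSO baseline.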

[18] = biological target: human Retinoic Acid Receptor beta (RARb), RARB (gene 5915) (UniProt P10826); test: ATG_RARb_TRANS: Attagene TRANS-FACTORIAL HepG2 Assay for human Retinoic Acid Receptor beta (AID 2283004)
Procedure, shortened: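 HepG2 cells transiently transfected with multiplexed GAL4-UAS reporter units expressing chimeric NR–Gal4 fusions; 24 h compound exposure. Reporter mRNA quantified by RT-PCR, 6-FAM labelling, HpaI digestion and capillary electrophoresis; gain-of-signal fitted against DMSO baseline.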

[19] = biological target: Retinoic acid receptor alpha (Homo sapiens) (UniProt P10276); test: ATG_RARa_TRANS: Attagene TRANS-FACTORIAL HepG2 Assay for human Retinoic Acid Receptor alpha (RARa) (AID 2283005)
Procedure, shortened: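 HepG2 cells transiently transfected with multiple reporter units expressing chimeric RARα-GAL4 fusion, with GAL4-UAS-driven reporters. After 24 h compound exposure, reporter mRNA induction quantified by RT-PCR and capillary electrophoresis with fluorescent labeling; gain-of-signal fitted relative to DMSO control.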

[20] = biological target: human Retinoic Acid Receptor gamma (RARg), RARG (gene 5916) (UniProt P13631); test: ATG_RARg_TRANS: Attagene TRANS-FACTORIAL HepG2 Assay for human Retinoic Acid Receptor gamma (RARg) (AID 2283009)
Procedure, shortened: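 HepG2 cells transiently transfected with multiplexed reporter units expressing chimeric RARg-GAL4 and GAL4-UAS-driven reporters; 24 h compound exposure. Reporter mRNA quantified by RT-PCR with fluorescent labelling and capillary electrophoresis; gain-of-signal fitted relative to DMSO baseline.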

Measured: AC50

Sequence of E-selectin (Homo sapiens) (P16581 whole entry, looked up): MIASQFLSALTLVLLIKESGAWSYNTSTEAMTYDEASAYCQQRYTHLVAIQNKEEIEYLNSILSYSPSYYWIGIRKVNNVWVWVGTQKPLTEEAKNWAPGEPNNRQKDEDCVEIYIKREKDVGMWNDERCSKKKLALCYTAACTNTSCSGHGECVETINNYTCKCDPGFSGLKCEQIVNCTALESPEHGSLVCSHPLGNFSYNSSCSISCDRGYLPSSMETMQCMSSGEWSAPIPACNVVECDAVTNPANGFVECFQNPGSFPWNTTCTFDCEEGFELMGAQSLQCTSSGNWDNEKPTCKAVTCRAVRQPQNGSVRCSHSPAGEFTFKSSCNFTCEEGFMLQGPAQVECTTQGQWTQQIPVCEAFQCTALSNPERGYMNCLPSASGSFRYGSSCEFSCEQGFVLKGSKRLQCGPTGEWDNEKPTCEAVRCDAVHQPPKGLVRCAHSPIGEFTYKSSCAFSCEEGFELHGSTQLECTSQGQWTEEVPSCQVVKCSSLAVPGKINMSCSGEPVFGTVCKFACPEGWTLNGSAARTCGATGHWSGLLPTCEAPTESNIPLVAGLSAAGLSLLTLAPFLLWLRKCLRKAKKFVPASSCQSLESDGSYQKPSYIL

N#Cc1ccccc1
inactive: [1] | [2] | [3] | [4] | [5]

Nc1ccc(S(N)(=O)=O)cc1
inactive: [1]

C#C[C@]1(O)CC[C@H]2[C@@H]3CCC4=Cc5oncc5C[C@]4(C)[C@H]3CC[C@@]21C
active: [1] 176 µM | [7] 20 µM | [4] 5.38 µM | [9] 154 µM | [10] 1.49 µM | [11] 33.4 µM | [14] 20 µM
inactive: [2] | [6] | [8] | [12] | [13] | [15]

Cc1ccc2n[nH]nc2c1
not listed: [3] | [8] | [17] | [18] | [19] | [20]
inactive: all other assays above

CCCCCCOC(=O)CC
inactive: [1] | [2] | [3] | [4] | [8] | [5] | [17] | [9] | [16]

O=Nc1ccc(Nc2ccccc2)cc1
active: [3] 26.6 µM | [5] 40.4 µM
inactive: [1] | [2] | [4] | [8] | [17]

NC(=O)Nc1ccc(Cl)cc1
inactive: [1] | [2] | [3] | [4] | [8] | [16]

O=C(O)c1cccc([N+](=O)[O-])c1
inactive: [1] | [2] | [3] | [4] | [8] | [5] | [17] | [16]

CCn1c2ccccc2c2cc(N)ccc21
active: [7] 13.3 µM | [3] 22.9 µM | [4] 4.67 µM | [9] 14.3 µM | [12] 0.641 µM | [13] 0.812 µM | [14] 1.57 µM
not listed: [5] | [8] | [18] | [19] | [20]
inactive: all other assays above

CC1(C)CCC(C)(C)c2cc(C(=O)Nc3ccc(C(=O)O)cc3)ccc21
active: [3] 100 µM
inactive: [1] | [2] | [18] | [17] | [9]

Nc1cc(Cl)c(O)c(Cl)c1
active: [3] 30 µM
inactive: [1] | [2] | [4] | [8] | [5] | [17] | [16]

CCCCC(CC)COC(=O)/C=C\C(=O)OCC(CC)CCCC (stereo not given)
active: [3] 4.7 µM | [4] 4.17 µM
inactive: [1] | [2] | [6] | [7] | [10] | [11] | [12] | [13] | [14] | [15]

O=c1cc(-c2ccccc2)oc2cc(O)cc(O)c12
inactive: [1] | [2] | [19] | [4] | [20] | [16]
